# Results from PubChem BioAssay (NCATS).
# Several values for one entry are separate records, joined by “and”; a condition that tells them apart may be missing. Equal values may be shown once. Records with an inconclusive call do not appear. Entries that show only a call come without a potency. Activity calls are given as the source filed them. The call rests on the fitted dose curve.
# Legend:
# [1] = Cytotoxicity counterscreen for inhibitors of SARS-CoV-2 cell entry (AID 1645845); settings: cell viability (SARS-CoV-2 entry assay cells); series mostly up to 57.1 µM; further: nearly all actives have a fitted effect of over 50% in size
# How it was run: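 HEK293-ACE2 cells (Expi293F stably expressing human ACE2) seeded overnight, then compound for 1 h plus 48 h at 37C. Viability as ATP content by luminescence; normalized to wells with cells and media-only wells.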
# [2] = Primary qHTS to identify inhibitors of SARS-CoV-2 cell entry (AID 1645846); settings: SARS-CoV-2 pseudovirus cell entry assay, luminescence; activity change, negative = inhibition: at 57.1 µM (top of the series) unless noted; series mostly up to 57.1 µM; further: nearly all actives have a fitted effect of over 45% in size; further: potency means the concentration at half of the fitted maximal effect
# How it was run: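 Data are normalized to wells receiving SARS-CoV-2-S pseudoparticles and those given bald particles. Entry signal was luciferase luminescence in stable hACE2 Expi293F cells, 48 hr post-infection, after 1 hr compound pretreatment.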
compound,measurement,setting,value
O=C(O)CCC(=O)O,Potency,[1],inactive
same,Potency,[2],inactive
O=C(Oc1ccccc1)c1ccccc1O,Potency,[1],inactive
same,Potency,[2],inactive
CC1CC(OC(=O)c2ccccc2O)CC(C)(C)C1 (centres undefined),Potency,[1],inactive
same,Potency,[2],inactive
S=P(N1CC1)(N1CC1)N1CC1,Potency,[1],inactive
same,"activity change, negative = inhibition",[2],4.21%
Cn1nnc2c(C(N)=O)ncn2c1=O,Potency,[1],inactive
same,"activity change, negative = inhibition",[2],-15.9% and -14.8%
C#C[C@]1(O)CC[C@H]2[C@@H]3CCC4=CC(=O)CC[C@@H]4[C@H]3CC[C@@]21CC,Potency,[1],inactive
same,Potency,[2],inactive
CCn1cc(C(=O)O)c(=O)c2cc(F)c(N3CCNC(C)C3)c(F)c21 (centres undefined),Potency,[1],inactive
same,Potency,[2],inactive
C[C@H]1O[C@@H](n2cc(F)c(=O)[nH]c2=O)[C@H](O)[C@@H]1O,Potency,[1],inactive
same,"activity change, negative = inhibition",[2],-10.7% and -12.7%
C[C@]12CCC(=O)C=C1CC[C@@H]1[C@@H]2[C@@H](O)C[C@@]2(C)[C@H]1CC[C@]2(O)C(=O)COC(=O)CCC(=O)O,Potency,[1],inactive
same,Potency,[2],inactive
NNC(=O)c1ccncc1,Potency,[1],inactive
same,Potency,[2],inactive
CC(CC(C#N)(c1ccccc1)C(C)C)N(C)C (centres undefined),Potency,[1],inactive
same,Potency,[2],inactive
Cc1oc(=O)oc1CN1CCN(c2cc3c(cc2F)c(=O)c(C(=O)O)c2n3C(C)S2)CC1 (centres undefined),Potency,[1],inactive
same,Potency,[2],inactive
CCOC(=O)c1ccc(OCCN2C[C@H](O)[C@@H](O)[C@H](O)[C@H]2CO)cc1,Potency,[1],inactive
same,"activity change, negative = inhibition",[2],0.637%
CCCCCCCCCCCCOCCO,Potency,[1],inactive
same,"activity change, negative = inhibition",[2],-19.3%
O=C(O)c1cc(=O)c2c(OCC(O)COc3cccc4oc(C(=O)O)cc(=O)c34)cccc2o1,Potency,[1],inactive
same,Potency,[2],inactive
CN1C(=O)OC(C)(C)C1=O,Potency,[1],inactive
same,Potency,[2],inactive
NC(N)=Nc1nc(CSCC/C(N)=N/S(N)(=O)=O)cs1,Potency,[1],inactive
same,Potency,[2],inactive
CC12CCC(CC1)C(C)(C)O2,Potency,[1],inactive
same,Potency,[2],inactive
CN(C)CCOC(=O)C(c1ccccc1)C1(O)CCCC1 (centres undefined),Potency,[1],inactive
same,"activity change, negative = inhibition",[2],1%
CC(=O)OCC(=O)[C@@]1(O)[C@H](OC(C)=O)C[C@H]2[C@@H]3CCC4=CC(=O)C=C[C@]4(C)[C@@]3(F)[C@@H](O)C[C@@]21C,Potency,[1],inactive
same,Potency,[2],inactive
CC(C)(C)NCC(O)COc1cccc2c1C[C@H](O)[C@H](O)C2 (some centres undefined),Potency,[1],inactive
same,"activity change, negative = inhibition",[2],4.34%
Cc1cc(OI)c(C(C)C)cc1-c1cc(C(C)C)c(OI)cc1C,Potency,[1],inactive
same,Potency,[2],inactive
Cc1cc(O)c2c(O)c3c(O)cccc3cc2c1,Potency,[1],inactive
same,"activity change, negative = inhibition",[2],-3.92%
NCCNCCNCCNCCN,outcome,[1],inactive [at 11.3 µM]
same,"activity change, negative = inhibition",[2],4.56% [at 11.3 µM]
CCCC(=O)O[C@]1(C(=O)COC(=O)CC)CC[C@H]2[C@@H]3CCC4=CC(=O)CC[C@]4(C)[C@H]3[C@@H](O)C[C@@]21C,Potency,[1],inactive
same,"activity change, negative = inhibition",[2],-22.2% [at 27.1 µM]
CC(C)CN(C[C@@H](O)[C@H](Cc1ccccc1)NC(=O)O[C@H]1CO[C@H]2OCC[C@H]21)S(=O)(=O)c1ccc(N)cc1,Potency,[1],inactive
same,Potency,[2],inactive
O=C(CS(=O)Cc1ccco1)NC/C=C\COc1cc(CN2CCCCC2)ccn1 (centres undefined),Potency,[1],inactive
same,Potency,[2],inactive
NS(=O)(=O)c1cc2c(cc1Cl)NC(C(Cl)Cl)NS2(=O)=O (centres undefined),Potency,[1],inactive
same,"activity change, negative = inhibition",[2],-2.02% and -6.06%
Cc1onc(-c2ccccc2)c1-c1ccc(S(N)(=O)=O)cc1,Potency,[1],inactive
same,"activity change, negative = inhibition",[2],-25.7% and -12.6%
CCC(=O)c1c(O)cc(O)cc1O,Potency,[1],inactive
same,"activity change, negative = inhibition",[2],-5.3%
CNCCCC12CCC(c3ccccc31)c1ccccc12,Potency,[1],inactive
same,Potency,[2],28.2 µM (active)
COc1cc(/C=C/C(=O)O[C@H]2CC[C@]34C[C@]35CC[C@]3(C)[C@@H]([C@H](C)CCC=C(C)C)CC[C@@]3(C)[C@@H]5CC[C@H]4C2(C)C)ccc1O,Potency,[1],inactive
same,Potency,[2],inactive
CCC(C(=O)NC(=O)NC(C)=O)c1ccccc1 (centres undefined),Potency,[1],inactive
same,Potency,[2],inactive
O=C(N[C@H](CO)[C@H](O)c1ccc([N+](=O)[O-])cc1)C(Cl)Cl,Potency,[1],inactive
same,"activity change, negative = inhibition",[2],2.2%
O=C(COCCOCCOCC(=O)Nc1c(I)cc(I)c(C(=O)O)c1I)Nc1c(I)cc(I)c(C(=O)O)c1I,Potency,[1],inactive
same,Potency,[2],inactive
N#Cc1ccc(C(c2ccc(C#N)cc2)n2cncn2)cc1,Potency,[1],inactive
same,"activity change, negative = inhibition",[2],0.824% and -10.9%
Cc1ccc(C(C)C)c(O)c1,Potency,[1],inactive
same,"activity change, negative = inhibition",[2],-6.21%
CC(C(=O)O)c1ccc2c(c1)[nH]c1ccc(Cl)cc12 (centres undefined),Potency,[1],inactive
same,Potency,[2],inactive
COC(=O)c1cccnc1,Potency,[1],inactive
same,Potency,[2],inactive
NS(=O)(=O)c1cc(C2(O)NC(=O)c3ccccc32)ccc1Cl (centres undefined),Potency,[1],inactive
same,Potency,[2],inactive
C[N+](C)(C)CCOC(N)=O,Potency,[1],inactive
same,Potency,[2],inactive
CCn1cc(C(=O)O)c(=O)c2cnc(N3CCCC3)nc21,"activity change, negative = cytotoxicity",[1],1.65% [at 11.3 µM] (inactive)
same,"activity change, negative = inhibition",[2],0.588% [at 11.3 µM]
C[N+]1(C)CCCC(OC(=O)C(O)(c2ccccc2)c2ccccc2)C1 (centres undefined),Potency,[1],inactive
same,"activity change, negative = inhibition",[2],-26.9%
CC(C)Cc1ccc(CC(=O)O)cc1,Potency,[1],inactive
same,Potency,[2],inactive
COC(=O)c1ccc(O)cc1,Potency,[1],inactive
same,Potency,[2],inactive
NC[C@H]1O[C@H](O[C@H]2[C@H](O)[C@@H](O[C@H]3O[C@H](CO)[C@@H](O)[C@H](N)[C@H]3O)[C@H](N)C[C@@H]2N)[C@H](O)[C@@H](O)[C@@H]1O,outcome,[1],inactive [at 5.25 µM]
same,"activity change, negative = inhibition",[2],-26.4% [at 5.25 µM]
CCCCCCCCCCCCCCCC(=O)OC(C)C,Potency,[1],inactive
same,Potency,[2],inactive
CCn1nc(C(=O)O)c(=O)c2cc3c(cc21)OCO3,Potency,[1],inactive
same,Potency,[2],inactive
CC1(C)O[C@@H]2C[C@H]3[C@@H]4CCC5=CC(=O)C=C[C@]5(C)[C@@]4(F)[C@@H](O)C[C@]3(C)[C@]2(C(=O)CO)O1,Potency,[1],inactive
same,Potency,[2],inactive
Cc1cc(O)cc2c1O[C@](C)(CCC[C@H](C)CCC[C@H](C)CCCC(C)C)CC2,Potency,[1],inactive
same,Potency,[2],inactive
OCc1ccc(Cl)cc1Cl,Potency,[1],inactive
same,Potency,[2],inactive
C[C@@H]1O[C@@H](OC[C@H]2O[C@@H](Oc3c(-c4ccc(O)c(O)c4)oc4cc(O)cc(O)c4c3=O)[C@H](O)[C@@H](O)[C@@H]2O)[C@H](O)[C@H](O)[C@H]1O,Potency,[1],inactive
same,Potency,[2],inactive
COCC(=O)Nc1c(I)c(C(=O)NCC(O)CO)c(I)c(C(=O)N(C)CC(O)CO)c1I (centres undefined),Potency,[1],inactive
same,Potency,[2],inactive
C/C(=N\O)[C@@H](C)NCC(C)(C)CN[C@H](C)/C(C)=N/O,Potency,[1],inactive
same,Potency,[2],inactive
CCC[C@@H]1C[C@@H](C(=O)N[C@@H]([C@H]2O[C@H](SC)[C@H](O)[C@@H](O)[C@H]2O)[C@@H](C)O)N(C)C1,Potency,[1],inactive
same,Potency,[2],inactive
CCCC(O)C(CC)CO (centres undefined),Potency,[1],inactive
same,Potency,[2],inactive
CC(C)=CCC1C(=O)N(c2ccccc2)N(c2ccccc2)C1=O,Potency,[1],inactive
same,"activity change, negative = inhibition",[2],-3.84%
COc1cc(NS(=O)(=O)c2ccc(N)cc2)nc(C)n1,Potency,[1],inactive
same,Potency,[2],inactive
Cc1ccccc1OCC(O)CO (centres undefined),Potency,[1],inactive
same,Potency,[2],inactive
CC(=O)c1ccc(S(=O)(=O)NC(=O)NC2CCCCC2)cc1,Potency,[1],inactive
same,"activity change, negative = inhibition",[2],4.85%
CCCCCCCCCCCC(=O)[O][Sn]([CH2]CCC)([CH2]CCC)[O]C(=O)CCCCCCCCCCC,Potency,[1],inactive
same,"activity change, negative = inhibition",[2],-23.2%
C[C@H](NC(CCc1ccccc1)C(=O)O)C(=O)N1CCC[C@H]1C(=O)O (some centres undefined),Potency,[1],inactive
same,Potency,[2],inactive
